The whole screen tested about 5,500 compounds, of which about 2,000 (36%) were called active. Not shown: some 18% with an inconclusive outcome. Rule as the data show it: active = normalized growth mostly below about 0.91 (no sharp cut-off); inconclusive = no clear call, values can overlap the other calls; inactive = mostly above about 0.92. This is one part of the list.
Assay: chemical genetic growth profiling, strain panel (AID 1159580);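 also: tested at 20 µM; growth read once vehicle control cultures reached saturation at 30 °C; 1 = growth at the plate median or of vehicle wells; lower values mean less growth of the strain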
Conditions: S. cerevisiae deletion strains, growth OD

Measured: normalized growth

O=C(Nc1ccccc1)c1cc([N+](=O)[O-])ccc1Cl
inactive: locus YAL040C, strain CLN3, active compounds read low 1.07 | locus YCL061C, strain MRC1 (second series), active compounds read low 0.989 | locus YDR363W, strain ESC2, active compounds read low 0.967 | locus YER002W, strain NOP16, active compounds read low 0.972 | locus YGR078C, strain PAC10, active compounds read low 0.974 | locus YGR229C, strain SMI1, active compounds read low 0.996 | locus YNL175C, strain NOP13, active compounds read low 0.996 | locus YNL197C, strain WHI3, active compounds read low 0.969 | locus YNL224C, strain SQS1, active compounds read low 0.976 | locus YNL322C, strain KRE1, active compounds read low 0.999 | locus YOR083W, strain WHI5 (second series), active compounds read low 0.958 | locus YPL241C, strain CIN2, active compounds read low 1

O=[N+]([O-])c1cc(Cl)cc([N+](=O)[O-])c1Nc1ccccc1
active: locus YHR030C, strain SLT2, active compounds read low 0.824
inactive: locus YAR019C, strain CDC15, active compounds read low 0.924 | locus YBL105C, strain PKC1, active compounds read low 0.927 | locus YBR135W, strain CKS1, active compounds read low 0.916 | locus YBR136W, strain MEC1, active compounds read low 0.923 | locus YBR160W, strain CDC28, active compounds read low 0.918 | locus YDL017W, strain CDC7, active compounds read low 0.937 | locus YDL028C, strain MPS1, active compounds read low 0.925 | locus YDL101C, strain DUN1, active compounds read low 0.919 | locus YDL108W, strain KIN28, active compounds read low 0.935 | locus YDL132W, strain cdc53, active compounds read low 0.91 | locus YDL214C, strain PRR2, active compounds read low 0.986 | locus YDR052C, strain DBF4, active compounds read low 0.94 | locus YDR054C, strain cdc34, active compounds read low 0.893 | locus YDR226W, strain ADK1, active compounds read low 0.934 | locus YDR477W, strain SNF1, active compounds read low 0.949 | locus YER123W, strain YCK3, active compounds read low 0.975 | locus YER133W, strain GLC7, active compounds read low 0.977 | locus YFL009W, strain cdc4, active compounds read low 0.917 | locus YFL029C, strain CAK1, active compounds read low 0.929 | locus YFR003C, strain YPI1, active compounds read low 0.938 | locus YFR019W, strain FAB1, active compounds read low 0.963 | locus YFR028C, strain CDC14, active compounds read low 0.942 | locus YGR040W, strain KSS1, active compounds read low 0.963 | locus YGR052W, strain FMP48, active compounds read low 1.1 | locus YGR092W, strain DBF2, active compounds read low 0.89 | locus YHR079C, strain IRE1, active compounds read low 0.976 | locus YHR082C, strain KSP1, active compounds read low 0.997 | locus YHR205W, strain SCH9, active compounds read low 0.965 | locus YIL147C, strain SLN1, active compounds read low 0.933 | locus YJL095W, strain BCK1, active compounds read low 0.921 | locus YJL128C, strain PBS2, active compounds read low 0.916 | locus YJL157C, strain FAR1, active compounds read low 0.957 | locus YJR016C, strain ILV3, active compounds read low 0.936 | locus YJR066W, strain TOR1 (second series), active compounds read low 0.946 | locus YJR066W, strain TOR1, active compounds read low 0.969 | locus YKL048C, strain ELM1, active compounds read low 0.93 | locus YKL067W, strain YNK1, active compounds read low 0.982 | locus YKL101W, strain HSL1, active compounds read low 0.96 | locus YKL193C, strain SDS22, active compounds read low 0.932 | locus YKL203C, strain TOR2, active compounds read low 0.989 | locus YLR113W, strain HOG1, active compounds read low 0.923 | locus YLR133W, strain CKI1, active compounds read low 0.954 | locus YLR403W, strain SFP1, active compounds read low 0.992 | locus YML070W, strain DAK1, active compounds read low 0.987 | locus YMR001C, strain CDC5, active compounds read low 0.929 | locus YMR205C, strain PFK2 (second series), active compounds read low 0.998 | locus YMR277W, strain FCP1, active compounds read low 0.936 | locus YNL006W, strain LST8, active compounds read low 0.926 | locus YNL020C, strain ARK1, active compounds read low 0.928 | locus YNL161W, strain CBK1, active compounds read low 0.92 | locus YNL183C, strain NPR1, active compounds read low 0.992 | locus YNL207W, strain RIO2, active compounds read low 0.935 | locus YNL222W, strain SSU72, active compounds read low 0.936 | locus YNL307C, strain MCK1 (second series), active compounds read low 0.943 | locus YOL078W, strain AVO1, active compounds read low 0.922 | locus YOL136C, strain PFK27, active compounds read low 0.981 | locus YOR061W, strain CKA2, active compounds read low 0.968 | locus YOR119C, strain RIO1, active compounds read low 1.03 | locus YOR231W, strain MKK1, active compounds read low 0.962 | locus YOR329C, strain SCD5, active compounds read low 0.926 | locus YPL031C, strain PHO85, active compounds read low 0.948 | locus YPL153C, strain RAD53, active compounds read low 0.965 | locus YPL204W, strain HRR25, active compounds read low 0.946 | locus YPL209C, strain IPL1, active compounds read low 0.933 | locus YPL256C, strain CLN2, active compounds read low 0.972 | locus YPR025C, strain CCL1, active compounds read low 0.922 | locus YPR106W, strain ISR1, active compounds read low 0.949 | locus YPR111W, strain DBF20, active compounds read low 0.934 | strain NNK1, active compounds read low 0.954 | strain TSCII, active compounds read low 0.915

— PubChem BioAssay AID1159580 (chemical genetic matrix, 2015)
